Most compounds without a hit are left out; they make up all but 2.5% or so of the library.
rRNA inh HTS – selective bacterial rRNA inhibition in E. coli. 350,000 tested, 1.6% active. E. coli WT GFP vs humanized-ribosome RFP mutants, fluorescence, 24 h; hits give low values; DMSO median 0, no signal -100. GFP signal change (wild-type ribosome), % (test concentration not listed);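 active = significant combined selectivity score with lowered wild-type GFP, culture density cut under 30%, mutant RFP and density less affected; inactive = any of these conditions unmet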
RAD52 inh – blocks human RAD52 DNA annealing | P43351 | recombinant RAD52 DNA annealing, FRET fluorescence | inhibition, % at 18.7 µM | 360,000 tested, 0.46% active | AID 651710;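 active = every replicate showing at least 50% inhibition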
Casp6 inh – caspase-6 (human) enzyme inhibition; P55212; purified caspase-6, Z-VEID-R110 cleavage fluorescence; inhibition, % at 12.5 µM; 350,000 tested, 0.53% active; AID 686996;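 active = mean inhibition across replicates at least about 35%, with every replicate also reaching that limit, limit read from the data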;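 also: 0% = median of neutral control wells and 100% = no fluorescence left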
NSD2 HMT inh – NSD2 (human) methyltransferase inhibition | NSD2 peptide methylation, AlphaScreen, 120 min | inhibition, % at 12.5 µM | 310,000 tested, 0.54% active | AID 743445; in the data active = inhibition above about 50%
Target sequence (O96028 whole entry, looked up): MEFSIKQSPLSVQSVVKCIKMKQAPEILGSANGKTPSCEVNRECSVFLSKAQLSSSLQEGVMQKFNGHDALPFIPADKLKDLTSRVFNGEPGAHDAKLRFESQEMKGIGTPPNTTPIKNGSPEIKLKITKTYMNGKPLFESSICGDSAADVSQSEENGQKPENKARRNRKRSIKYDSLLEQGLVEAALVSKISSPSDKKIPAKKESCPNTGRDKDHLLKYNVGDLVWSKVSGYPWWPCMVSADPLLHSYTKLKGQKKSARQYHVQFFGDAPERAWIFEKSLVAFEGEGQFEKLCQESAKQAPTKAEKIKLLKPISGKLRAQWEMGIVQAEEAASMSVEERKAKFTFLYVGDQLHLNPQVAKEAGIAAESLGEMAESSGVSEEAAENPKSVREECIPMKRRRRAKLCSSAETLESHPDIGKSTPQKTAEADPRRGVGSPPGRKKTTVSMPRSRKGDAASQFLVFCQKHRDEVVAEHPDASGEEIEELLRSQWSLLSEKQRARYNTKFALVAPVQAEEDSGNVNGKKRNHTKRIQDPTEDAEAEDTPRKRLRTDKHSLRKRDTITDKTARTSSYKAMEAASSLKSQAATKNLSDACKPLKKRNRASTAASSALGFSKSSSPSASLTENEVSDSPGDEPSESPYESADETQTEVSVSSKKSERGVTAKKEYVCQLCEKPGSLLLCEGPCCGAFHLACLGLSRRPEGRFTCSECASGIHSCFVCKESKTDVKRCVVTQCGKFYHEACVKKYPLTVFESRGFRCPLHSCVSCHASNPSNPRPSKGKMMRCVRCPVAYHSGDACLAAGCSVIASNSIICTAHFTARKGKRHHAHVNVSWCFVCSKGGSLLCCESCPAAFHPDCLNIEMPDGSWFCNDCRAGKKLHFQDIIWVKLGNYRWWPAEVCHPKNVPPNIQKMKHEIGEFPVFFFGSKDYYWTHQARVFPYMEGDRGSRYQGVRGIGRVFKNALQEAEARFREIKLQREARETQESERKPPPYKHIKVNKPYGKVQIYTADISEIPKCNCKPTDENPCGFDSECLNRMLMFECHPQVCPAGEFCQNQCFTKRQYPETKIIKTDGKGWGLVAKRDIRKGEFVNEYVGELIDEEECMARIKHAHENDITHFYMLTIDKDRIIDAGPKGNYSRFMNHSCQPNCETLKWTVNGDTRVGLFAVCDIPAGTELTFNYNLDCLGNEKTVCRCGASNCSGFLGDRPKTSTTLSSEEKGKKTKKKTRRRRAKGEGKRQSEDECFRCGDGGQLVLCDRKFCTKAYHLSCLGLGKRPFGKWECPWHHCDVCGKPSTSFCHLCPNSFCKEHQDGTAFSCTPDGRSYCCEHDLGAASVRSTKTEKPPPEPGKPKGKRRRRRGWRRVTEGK
AF4-AF9 inh – MLL-AF4/AF9 protein interaction inhibition. 350,000 tested, 0.47% active. inhibition, % at 10 µM. AlphaScreen, biotin-AF4 peptide binding to FLAG-AF9;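 active = every replicate reaching a set inhibition limit, whatever the replicate mean, cut at about 25% in these data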;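 also: 0% = plate neutral control median and 100% = total signal loss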
* marks the source's active call; other numbers are inactive results; ! = not active in a repeat.

Results for Cc1ccccc1Nc1c(-c2ccccn2)nc2ccccn12 ?
rRNA inh HTS: -54*; RAD52 inh: 15; Casp6 inh: 0; NSD2 HMT inh: 11; AF4-AF9 inh: 42*

How did C[C@H]1CN([C@@H](C)CO)C(=O)Cc2cc(NS(=O)(=O)c3cn(C)cn3)ccc2O[C@@H]1CN(C)C do in these assays?
rRNA inh HTS: 2; RAD52 inh: 1; Casp6 inh: 2; AF4-AF9 inh: -2

What do the screens show for `O=C1OC(c2ccc(Cl)cc2)=N/C1=C\C=C\c1ccco1`?
rRNA inh HTS: 22; RAD52 inh: -22; Casp6 inh: 64*; NSD2 HMT inh: 0; AF4-AF9 inh: 0

What do the screens show for `Cc1ccc(/C=C/C(=O)O)cc1S(=O)(=O)N1CCc2ccccc21`?
rRNA inh HTS: -32*; RAD52 inh: -1; Casp6 inh: 1; NSD2 HMT inh: 0; AF4-AF9 inh: 1

What do the screens show for `COC(=O)COc1ccc(Cl)cc1C1Nc2ccccc2C(=O)N1c1ccc(OC)cc1` (centres undefined)?
rRNA inh HTS: -25*; RAD52 inh: -1; Casp6 inh: 0; AF4-AF9 inh: -17

How did COc1cc2c(cc1OC)C(=O)C(Br)CC2 (centres undefined) do in these assays?
NSD2 HMT inh: 140*

How did CCC(=O)Nc1c(C#N)c2nc3ccccc3nc2n1-c1ccc(C)cc1 do in these assays?
rRNA inh HTS: -7; RAD52 inh: -37; Casp6 inh: 54*; NSD2 HMT inh: 43; AF4-AF9 inh: -11

What do the screens show for `C[C@@H]1CN([C@@H](C)CO)C(=O)Cc2cc(NC(=O)c3ccncc3)ccc2O[C@H]1CN(C)Cc1ccc(-c2ccccc2)cc1`?
rRNA inh HTS: -3; RAD52 inh: -24; Casp6 inh: -2; AF4-AF9 inh: 15

How did C/C=C/c1ccc([C@@H]2[C@H]3CN(C(=O)Nc4cccc(OC)c4)CC(=O)N3[C@H]2CO)cc1 do in these assays?
rRNA inh HTS: -5; RAD52 inh: 11; Casp6 inh: 6; AF4-AF9 inh: 3

Results for COc1ccc(C(=O)Nc2cccc(C(C)=O)c2)cc1OC ?
NSD2 HMT inh: 17

Results for COc1cc(/C=C(\C#N)C(=O)c2ccc(O)c(O)c2)cc(I)c1O ?
RAD52 inh: inactive; Casp6 inh: 63*; AF4-AF9 inh: 1

How did CN(C)CC#Cc1ccc([C@@H]2[C@H](CO)N3CCCCN(C(=O)Nc4ccccc4F)C[C@@H]23)cc1 do in these assays?
rRNA inh HTS: 2; RAD52 inh: 32; Casp6 inh: -2; AF4-AF9 inh: 3

What do the screens show for `O=c1c2c(-c3ccc(Cl)cc3)csc2nc2n1CCC2`?
NSD2 HMT inh: -1

How did C[C@@H]1CN([C@@H](C)CO)C(=O)c2cccc(NS(=O)(=O)c3ccc(F)cc3)c2O[C@@H]1CN(C)S(=O)(=O)c1ccccc1 do in these assays?
rRNA inh HTS: -1; RAD52 inh: -7; AF4-AF9 inh: 1

What do the screens show for `COc1ccc(NC(=O)N2CCCCN3[C@@H](CO)[C@@H](c4ccc(C#Cc5ccccn5)cc4)[C@@H]3C2)cc1`?
rRNA inh HTS: 4; RAD52 inh: 62*; Casp6 inh: 2; AF4-AF9 inh: 13

How did CC(C)NC(=O)NCC[C@@H]1CC[C@H](NS(=O)(=O)c2ccccc2)[C@@H](CO)O1 do in these assays?
rRNA inh HTS: 1; RAD52 inh: 2; Casp6 inh: 0; AF4-AF9 inh: 8

Results for CCOc1ccc(NC(=O)CN(C)C(=O)c2cccc3ccccc23)cc1OCC ?
rRNA inh HTS: -2; RAD52 inh: -12; Casp6 inh: -27; NSD2 HMT inh: 17; AF4-AF9 inh: 0

How did O=C(O)CC1S/C(=N/N=C/c2ccc(-c3ccc(Cl)c([N+](=O)[O-])c3)o2)NC1=O (centres undefined) do in these assays?
rRNA inh HTS: 15; RAD52 inh: -13; Casp6 inh: 35*; NSD2 HMT inh: 3; AF4-AF9 inh: -2

Results for COC(=O)CSc1ccc2nnc(-c3ccc(OC)c(OC)c3)n2n1 ?
rRNA inh HTS: 14; RAD52 inh: -8; Casp6 inh: -4; AF4-AF9 inh: 32*

What do the screens show for `C[C@H]1CN([C@@H](C)CO)C(=O)Cc2cc(NC(=O)Nc3ccc(F)cc3)ccc2O[C@@H]1CN(C)C(=O)Nc1cccc2ccccc12`?
rRNA inh HTS: -1; RAD52 inh: -27; Casp6 inh: 3; AF4-AF9 inh: -12

Results for COc1ccccc1-c1noc2ncnc(Nc3ccc4c(c3)OCO4)c12 ?
rRNA inh HTS: 7; RAD52 inh: -7; Casp6 inh: 2; AF4-AF9 inh: -5

Results for Cc1cc(C)cc(C(=O)OCC(=O)NCc2ccco2)c1 ?
RAD52 inh: -11; Casp6 inh: 51*; NSD2 HMT inh: -1; AF4-AF9 inh: 2

How did Cc1ccc(-n2nnnc2-c2ccccc2Br)cc1 do in these assays?
rRNA inh HTS: -28*; RAD52 inh: -9; Casp6 inh: -4; NSD2 HMT inh: -3; AF4-AF9 inh: 2

Results for N#Cc1ccc(-c2ccc([C@@H]3[C@H]4CN(C(=O)Nc5ccc(F)cc5)CCCCN4[C@H]3CO)cc2)cc1 ?
rRNA inh HTS: -25; RAD52 inh: -1; Casp6 inh: -1; AF4-AF9 inh: -12

How did Cc1ccc(CSCC(=O)N(C)CC(=O)Nc2c(Cl)cccc2Cl)cc1 do in these assays?
rRNA inh HTS: 0; RAD52 inh: -4; Casp6 inh: -1; NSD2 HMT inh: -1; AF4-AF9 inh: 6

Results for CO[C@H]1CN(C)C(=O)c2cc(NC(=O)C3CC3)ccc2OC[C@H](C)N(C(C)=O)C[C@H]1C ?
rRNA inh HTS: 3; RAD52 inh: -1; Casp6 inh: 1; AF4-AF9 inh: 0

How did O=C1CC(C(=O)Nc2ccc(Br)cc2)C2(CCCC2)O1 (centres undefined) do in these assays?
rRNA inh HTS: 5; RAD52 inh: -5; Casp6 inh: 39*; NSD2 HMT inh: 4; AF4-AF9 inh: -1

Results for Cn1cc(/C=C2\SC(=O)N(c3ccccc3)C2=O)c2ccccc21 ?
NSD2 HMT inh: -2

How did O=S(=O)(Nc1cccnc1)c1ccc(F)cc1 do in these assays?
rRNA inh HTS: 0; RAD52 inh: -10; Casp6 inh: 3; NSD2 HMT inh: 1; AF4-AF9 inh: -5

Results for Cc1noc(C)c1S(=O)(=O)N(C)C[C@@H]1Oc2ccc(NC(=O)Nc3ccccc3)cc2CC(=O)N([C@H](C)CO)C[C@H]1C ?
rRNA inh HTS: 1

Results for COC(=O)/C(C#N)=C/c1ccc(-c2ccc(S(N)(=O)=O)cc2)o1 ?
rRNA inh HTS: -27*; RAD52 inh: -64; Casp6 inh: 7; NSD2 HMT inh: 4; AF4-AF9 inh: 9
